Source: PubChem
Pf Dd2 inh – qHTS Primary assay for Inhibitors of Plasmodium falciparum Dd2 growth in vitro; 120,000 tested, 4.3% active; P. falciparum Dd2 growth, SYBR Green, 72 h; Potency, µM (series often up to 28.9 µM), inactives show top-dose activity, negative = inhibition, most hits filed as inhibitors; AID 1347417, 2020; active = well fitted inhibition curve with a large enough effect;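 note: plate controls were DMSO vehicle for no effect and reference drug for full effect; nearly all actives have a fitted effect of over 65% in size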
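Infected erythrocytes (Dd2, 0.3% parasitemia, 2.5% hematocrit final) are added to compound in RPMI-1640/Albumax II medium, grown 72 h at 37C in low oxygen, then lysed with saponin/Triton-X containing SYBR Green and read by fluorescence.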
Active calls of the source: *; i = inactive; ! = not confirmed by another sample; [ ] = remark or other dose. Only a selection was taken, and hits are over-represented in it overall. Potency is the fitted concentration of half-maximal effect.

SMILES | Pf Dd2 inh
COc1ccc(NC(=O)N2CCc3c([nH]c4ccc(OC)cc34)C2c2ccc(OC)cc2)cc1 (stereo not drawn) | 4.5µM*
CNC(=O)N1CCC(Cc2ncc(C)n2CCOC)C1 (stereo not drawn) | 2%
CC(C)(C)CC(=O)N1CCN(c2nc(-c3ccccc3)nc3c2CCC3)CC1 | -10%
COc1cccc(-c2cc3c(=O)n(CCNC(=O)c4cc(C)cc(C)c4)ccn3n2)c1 | -7%
CCn1ncc(N2CCCC(CC(=O)N3CCN(c4ccccc4)CC3)C2)cc1=O (stereo not drawn) | -15%
CC(C)N1CCC2(CC1)CN(C(=O)C1CCOCC1)Cc1ccccc1O2 | i
Cc1cc(C)c(CNC(=O)c2cc(-c3cnn(C)c3)cc3c2OCCN3C)c(=O)[nH]1 | i
Cc1c(C(=O)OCCOc2ccccc2)[nH]c2c1C(=O)CC(c1ccc(C(C)(C)C)cc1)C2 (stereo not drawn) | 4µM*
O=C(O)c1ccc(-c2nc3ncccc3[nH]2)cc1 | -7%[44.1 µM]
Cc1ccc(NC(=O)C2CCCN(c3ncnc4onc(-c5ccc(F)cc5)c34)C2)c(Cl)c1 (stereo not drawn) | -11%
CC(=O)N1CC2(CCCCN2C2COC2)Cc2ccccc21 (stereo not drawn) | 9%
CN1CCC(C(=O)N2Cc3ccccc3CC3(CCCN(CC4CCNC4)C3)C2)CC1 (stereo not drawn) | 8%
CC1(C)[C@H](Cc2cc(CCO)on2)C[C@@H]1NC(=O)C1CCC1 | 6%[44.1 µM]
O=C1NC(=NC2CCCCC2)C2(CCN(Cc3ccsc3)CC2)N1c1cccnc1 | -3%
COC[C@H]1CCCN1Cc1nc(C2(O)CCN(C3CCN(C)CC3)CC2)cs1 | -8%[44.1 µM]
Cc1ccc(-c2nnc(SCC(=O)NC3CCCC3)nc2-c2ccc(C)cc2)cc1 | 5µM*
COc1ccc(OC)c(CN2CCc3ncc(C(=O)Nc4ccccc4)n3CC2)c1 | i
CCC(=O)N1CCC(N(C(=O)CC)C2CCOCC2)CC1 | -24%
Cc1noc(C)c1[S+](=O)([O-])N1CCC(c2nnc3n2C(C(=O)O)CC3)CC1 (stereo not drawn) | 0%
COCCn1ncc(N2CCCC(CC(=O)NCc3ccc(F)cc3F)C2)cc1=O (stereo not drawn) | 12%
Cc1cccc(C(=O)N2C[C@@H](F)C[C@H]2C(=O)N2CCc3ccccc3C2)c1 | 12%
Cc1ccc(CNC(=O)c2cc(S(=O)(=O)N3CCCCC3)cn2C)cc1 | -21%
O=C(c1ccsc1)N1CCC2(CC1)CN(c1ccncn1)CC2CO (stereo not drawn) | -9%
CC(C)C1CNC(Cc2ccccc2)CN1C(=O)OC(C)(C)C (stereo not drawn) | 8.9µM*
O=C(NCC1CCCN(S(=O)(=O)c2ccc3c(c2)OCCO3)C1)c1cccs1 (stereo not drawn) | -14%
SMILES | Pf Dd2 inh
CC(C)N1C[C@H](C(=O)NCCCc2ccccc2)[C@H](C(=O)O)C1 | -3%
CCc1ccccc1NC(=O)CN1C(=O)c2cccnc2Sc2ccccc21 | -19%
CC(C)(C)c1nnc2n1C(C(=O)N1CCN(c3ncccn3)CC1)CC2 (stereo not drawn) | 28%
CCOc1ccccc1CN1CCCCCNC(=O)CC1c1ccccc1 (stereo not drawn) | 7.9µM*
CCc1ccc(-n2c(=O)c3c4c(sc3n(CC(=O)c3ccc(Br)cc3)c2=O)CCC4)cc1 | -24%
COc1ccc(S(=O)(=O)c2c(C(=O)c3ccc(C)c(C)c3)cnc3ccc(F)cc23)cc1 | -22%
COc1ccc(NC(=O)c2ccc3c(c2)OCCN(C2CCC2)C3)c(F)c1 | i
CC(C)CC(=O)N1CCCN(S(C)(=O)=O)c2ccccc21 | -1%
COc1cc2c(cc1OC)C(C[C@H]1CN(C(=O)Nc3cccc(Cl)c3)CC[C@H]1CC(=O)O)=NCC2 | i
c1cnc2nc(-c3c[nH]c4ncccc34)[nH]c2c1 | 25µM*!
c1ccc2sc([C@H]3CCN(Cc4ccc5c(c4)OCO5)C3)nc2c1 | i
CCS(=O)(=O)N1C[C@@H](COc2ccncc2)[C@H](c2ccccn2)C1 | -18%
COc1ccc(C)cc1NC(=O)CSc1ccc(-c2ccccn2)nn1 | 8.9µM*
CC(=O)Nc1ccc(S(=O)(=O)N[C@H]2CO[C@H]3[C@@H]2OC[C@@H]3Nc2nccc(C(C)(C)C)n2)cc1 | -9%
O=C(Cn1cccc1-c1nc(-c2ccccc2)no1)NCCc1ccc(Cl)cc1 | 39%
Cn1cc(C(=O)N2CC[C@@](C)(O)[C@@H](O)C2)c2ccccc21 | -3%
O=c1cc(-c2cccnc2)nc(-c2ccc(CN3CC[C@@H](O)C3)cc2)[nH]1 | -28%
Cc1ccc(NC(=O)CSc2nc(-c3ccc(F)cc3)nc3c2Cc2c(CO)cnc(C)c2O3)cc1C | 9%
CCN(CC)S(=O)(=O)c1ccc(NC(=O)c2cc3ccc4cccnc4c3[nH]2)cc1 | 11µM*
COCC1CN(C2CCC2)CC12CCN(C(=O)Cc1ccccc1OC)CC2 (stereo not drawn) | 13µM*
O[C@]1(c2ccccc2)CCN(Cc2ccncc2)C[C@H]1N1CCCC1 | 0.71µM*
CC(C)CN(CCCNC(=O)CN1C(=O)COc2ccc(S(=O)(=O)N3CCCCCC3)cc21)CC(C)C | 11µM*
